High-throughput results as filed in PubChem BioAssay.
PglD inh = C. jejuni PglD acetyltransferase inhibitors, primary screen, biochemical, DTNB colorimetric, single point; actives 0.098% (n = 360,000); UDP-N-acetylbacillosamine N-acetyltransferase PglD (Campylobacter jejuni); purified PglD enzyme, DTNB colorimetric CoA detection; inhibition, % at 12.5 µM; in the data active means inhibition above about 16%, passing the limit was not always enough
ERp5 inh = inhibitors of ERp5-driven insulin aggregation, primary screen, biochemical, turbidity, absorbance 650 nm, single point; Protein disulfide-isomerase A6 (Homo sapiens), Q15084; 90 min; inhibition, % at 9.99 µM; actives 0.05% (n = 350,000); AID 651711, 2012;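 active means mean replicate inhibition above about 25%, with every replicate also reaching it, limit read from the data, passing the limit was not always enough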
Target sequence (Q15084 whole entry, looked up): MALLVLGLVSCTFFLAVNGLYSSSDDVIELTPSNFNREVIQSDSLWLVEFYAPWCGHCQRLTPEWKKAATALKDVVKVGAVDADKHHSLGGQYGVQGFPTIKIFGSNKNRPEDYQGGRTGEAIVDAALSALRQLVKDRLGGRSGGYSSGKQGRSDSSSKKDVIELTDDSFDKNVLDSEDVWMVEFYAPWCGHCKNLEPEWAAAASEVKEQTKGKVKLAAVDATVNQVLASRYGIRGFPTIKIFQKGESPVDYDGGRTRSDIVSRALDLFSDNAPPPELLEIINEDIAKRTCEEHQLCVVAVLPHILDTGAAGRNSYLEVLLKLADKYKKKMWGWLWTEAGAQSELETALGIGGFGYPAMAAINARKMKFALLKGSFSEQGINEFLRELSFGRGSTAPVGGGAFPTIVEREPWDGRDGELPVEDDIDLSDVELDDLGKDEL
PDI turbidity = inhibitors of human PDI, primary screen, biochemical, turbidity, single point, plate reader. Protein disulfide-isomerase (Homo sapiens), P07237. PDI insulin aggregation turbidity, A650, 90 min. inhibition, % at 10 µM. actives 0.052% (n = 350,000);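 active means mean inhibition across replicates of 30% or more, whatever share of single replicates reach that level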
ARNT-TACC3 inh = disruptors of ARNT/TACC3 protein interaction, primary screen, biochemical, AlphaScreen, single concentration; inhibition, % at 9.99 µM; Transforming acidic coiled-coil-containing protein 3 (Homo sapiens), Q9Y6A5; AlphaScreen His-ARNT PAS-B/GST-TACC3 binding, luminescence; TACC3 fragment carries E629A point mutation; actives 0.66% (n = 390,000);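 active means mean inhibition of replicates at least 50% and at least half of replicates each reaching 50%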;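 further: 0% = complete ARNT plus TACC3 wells and 100% = ARNT alone without TACC3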
ALR H2O2 inh = inhibitors of human ALR sulfhydryl oxidase, primary screen, biochemical, H2O2 detection, HRP-luminol luminescence, single point | purified ALR, DTT oxidation | FAD-linked sulfhydryl oxidase ALR (Homo sapiens), P55789 | inhibition, % (concentration not given with the values) | actives 3.8% (n = 290,000);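 active means mean replicate inhibition above about 79%, with every replicate also reaching it, limit read from the data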
NRP1-CendR mod = modulators of CendR peptide binding to NRP-1, primary screen, biochemical, fluorescence polarization, uHTS | actives 0.85% (n = 360,000) | inhibition, % at 25 µM | AID 602438, 2012 | Neuropilin-1 (Homo sapiens), O14786 | FAM-RPARPAR peptide binding to NRP-1;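 active means inhibition or corrected inhibition above about 18%, plus a signal ratio from 0.5 to 1.5, limit read from the data, passing the limit was not always enough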
* = called active by the depositor; / = not tested or not shown. This is one part of a sample in which hits are shown more often than they occur.

SMILES | PglD inh | ERp5 inh | PDI turbidity | ARNT-TACC3 inh | ALR H2O2 inh | NRP1-CendR mod
Nc1ccc(S(=O)(=O)c2ccc(N)c(N)c2)cc1 | / | -1.4 | 9.2 | 1.5 | 88.5* | 1.6
O=C(C1CCC(=O)N1Cc1ccccc1Cl)N1CCN(c2ccc(F)cc2)CC1 (stereo unspecified) | -2.1 | / | 8.2 | 12.7 | 97.4* | -2.4
C[C@@H]1CN([C@@H](C)CO)C(=O)c2cc(NC(=O)Cn3cnnn3)ccc2O[C@@H]1CN(C)S(=O)(=O)c1ccccc1 | / | -5.4 | / | / | / | /
COc1ccc([C@H]2Cc3cccc(O)c3C(=O)O2)cc1O | 4.5 | -1.4 | -31.4 | 0.6 | -3.7 | 31.2*
CC(=O)c1ccc(-c2ccc(C(=O)Nc3nc(-c4ccccn4)cs3)o2)cc1 | -0.4 | 10.8 | 0.3 | 49.6* | -8.0 | -11.7
Cc1nnc(SCC(=O)Nc2ccccc2NC(=O)CSc2nnc(C)s2)s1 | 1.1 | / | -4.5 | 1.1 | -2.4 | -3.0
COc1ccccc1N1CCN(/N=C/c2cccc(O)c2)CC1 | / | -1.5 | 28.0 | 10.9 | 51.5 | 3.5
O=S(=O)(c1ccc2ccccc2c1)N1CCN=C1SCc1cccnc1 | / | / | -5.1 | 2.6 | 99.0* | 6.2
Cc1ccccc1NC(=O)CSc1ccncc1 | -7.5 | -3.7 | 0.6 | 0.2 | -2.3 | -2.5
CN1CC(=O)N(CC(=O)NCCc2ccc(F)cc2)c2ccccc2C1=O | 7.5 | / | 19.5 | 0.1 | -11.2 | 18.5
CCn1nc(C(=O)OCC(=O)NCCN2C(=O)CSC2=O)c2ccccc2c1=O | -1.8 | / | -2.4 | / | 8.4 | 38.2*
Cc1ccc(NC(=O)CSc2nccn2Cc2ccccc2)cc1C | -2.6 | / | -6.4 | 2.9 | 98.3* | 0.3
O=C(NCCCN1CCN(c2cccc(Cl)c2)CC1)C1(S(=O)(=O)c2ccc(Cl)cc2)CC1 | / | / | 7.3 | 3.3 | / | 1.7
CC(=NNC(=O)c1ccncc1)c1ccc(O)cc1O | 1.8 | 3.8 | -12.0 | 85.3* | / | -9.1
C[C@@H]1CCCCO[C@@H](CN(C)Cc2ccc(C(F)(F)F)cc2)[C@H](C)CN([C@H](C)CO)C(=O)c2cc(NC(=O)Nc3ccc(F)cc3)ccc2O1 | -11.6 | 0.3 | / | 12.4 | / | /
Cc1cccc(NC(=O)CSCC(=O)Nc2ccccc2N2CCCCC2)c1 | / | -1.5 | -3.9 | -2.0 | -9.5 | -4.0
CC(C)OCCCNC(=O)c1cccs1 | / | / | -5.1 | 8.4 | 0.2 | -12.3
C[C@@H]1CN([C@H](C)CO)C(=O)c2cc(NS(=O)(=O)c3cn(C)cn3)ccc2O[C@@H](C)CCCCO[C@@H]1CN(C)S(=O)(=O)c1ccc(F)cc1 | 4.7 | 0.0 | / | -13.0 | / | /
CCn1c(SCC(=O)c2ccc(O)c(O)c2)nnc1-c1ccccc1 | / | / | 11.7 | -6.2 | 97.6* | -16.7
COc1cc(/C=N/N2CCN(Cc3ccc(C)cc3)CC2)cc(OC)c1O | 3.1 | 4.3 | -2.2 | 8.0 | 99.1* | 4.2
CCCCNC(=O)c1sc(=S)n2c1[nH]c(=O)c1ccc(C(=O)NCCc3ccc(OC)c(OC)c3)cc12 | -1.1 | / | -7.1 | 13.2 | 18.1 | -81.4
O=C(N[C@@H]1CCC(=O)N(CC[C@H](Sc2ccc(Br)cc2)c2ccccc2)CC1)OCc1ccccc1 | 3.4 | 4.7 | -5.2 | -2.9 | -4.5 | 20.0*
C[C@@H]1CCCCO[C@H](CN(C)Cc2ccc(C(F)(F)F)cc2)[C@@H](C)CN([C@@H](C)CO)C(=O)c2cc(NS(=O)(=O)c3ccc(F)cc3)ccc2O1 | 0.1 | 1.2 | / | 1.3 | / | /
CCCCCCSc1cccc(-c2nc3ccc(C)cn3c2NC2CCCCC2)c1 | 3.4 | 1.7 | 1.9 | 2.6 | / | -9.1
CC(=O)Nc1ccc(S(=O)(=O)N2CCN=C2SCc2cccnc2)cc1 | / | -3.5 | -1.3 | 1.5 | 98.3* | 28.6*
CCN(CC)c1ccc(/C=N/NC(=O)c2ccco2)c(O)c1 | / | -0.3 | -3.4 | 73.8* | 97.5* | -58.3
